ALOX12 inh – blocks human arachidonate 12S-lipoxygenase; hit rate 1.1% among 580,000; AID 1671190; purified 12hLO, xylenol orange hydroperoxide absorbance; Potency, µM (doses to about 108 µM), inactives show at the highest dose activity change, negative = inhibition, hits mostly inhibitors
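Purified human 12hLO (150 nM final) in 25 mM Hepes, 0.01% Triton X-100, pH 7.0 was preincubated 15 min at room temperature with compound. Then 40 uM arachidonic acid was added, 30 min. Hydroperoxide was read by Fe-XO absorbance ratio 573/405 nm.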
TDP1 cell noCPT – qHTS for Inhibitors of human tyrosyl-DNA phosphodiesterase 1 (TDP1): qHTS in cells in absence of CPT. DT40 Tdp1-/- hTDP1 cells, no CPT, ATP luminescence, 48 h. Potency, µM (titrated, usually from 46.2 µM), for the others: top-dose activity change, negative = growth inhibition, actives largely listed as inhibitors. hit rate 15% among 420,000. AID 686978, 2013; further: nearly all actives have a fitted effect of over 55% in size
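Readout: luminescence from CellTiter-Glo after 30 min in the dark at RT. Cells: DT40 Tdp1-/- with stable hTDP1, 400/well. Exposure: compounds alone, ≥48 hr, 37 °C.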
ELG1 DNA repair – ELG1-dependent DNA repair inhibition; Potency, µM (doses to about 46.1 µM), for inactives: at the highest dose activity change, negative = inhibition, usual class: inhibitors; AID 504467; HEK293T ELG1-luciferase reporter, luminescence, 16 h; DNA damage induced by 5-fluorouridine; hit rate 2.3% among 330,000; further: nearly all actives have a fitted effect of over 55% in size
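Reporter activity after DNA damage by 5-fluorouridine is monitored. Compound-treated cells incubate 16 hr at 37 °C, then ONE-Glo is added for 30 min before luminescence reading.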
TDP1 cell CPT – growth inhibition of DT40 Tdp1-/-;hTDP1 cells with camptothecin (screen for TDP1 inhibitors); Potency, µM (doses to about 46.2 µM), for inactives: top-dose activity change, negative = growth inhibition, actives largely listed as inhibitors; AID 686979; hit rate 12% among 420,000; chicken DT40 Tdp1-/-;hTDP1 cells + 20 nM CPT, ATP luminescence, 48 h; further: nearly all actives have a fitted effect of over 55% in size
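Chicken DT40 Tdp1-/- cells stably complemented with human TDP1 were seeded at 400 cells/well in medium containing 20 nM camptothecin, exposed to pin-transferred compounds, and grown at 37 °C for at least 48 hr. Viability was read as ATP luminescence.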
RORg inh – blocks mouse ROR gamma transcriptional activity. Drosophila S2 Gal4-RORgamma UAS-luciferase reporter, 20 h. Potency, µM (doses to about 53.6 µM), without a hit: at the top dose activity change, negative = inhibition, hits mostly inhibitors. hit rate 5.4% among 310,000; further: nearly all actives have a fitted effect of over 60% in size
Target sequence (P51450 whole entry, looked up, the tested form may be a part): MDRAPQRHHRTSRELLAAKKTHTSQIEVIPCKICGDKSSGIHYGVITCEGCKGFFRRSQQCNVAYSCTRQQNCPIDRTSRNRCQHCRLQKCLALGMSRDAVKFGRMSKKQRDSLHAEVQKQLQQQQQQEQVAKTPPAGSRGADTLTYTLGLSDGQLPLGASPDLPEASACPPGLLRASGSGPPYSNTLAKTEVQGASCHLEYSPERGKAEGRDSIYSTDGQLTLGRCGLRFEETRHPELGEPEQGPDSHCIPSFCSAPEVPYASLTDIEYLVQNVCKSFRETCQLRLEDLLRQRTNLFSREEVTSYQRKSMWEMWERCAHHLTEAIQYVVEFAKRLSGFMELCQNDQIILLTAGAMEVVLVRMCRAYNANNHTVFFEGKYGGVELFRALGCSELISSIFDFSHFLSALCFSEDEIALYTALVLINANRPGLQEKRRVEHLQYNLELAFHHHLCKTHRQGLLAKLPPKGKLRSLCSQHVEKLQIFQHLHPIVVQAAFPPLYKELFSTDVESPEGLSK
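Read-out: Photinus luciferase luminescence; inhibitors lower reporter signal. Insect Schneider cells with Gal4-ROR gamma fusion under metallothionein promoter, UAS reporter; 700 uM final copper sulfate induction, 20 hr, ambient temperature.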
VP16 counter – inhibits Gal4-VP16 luciferase reporter, ROR gamma counter-screen; Drosophila S2 Gal4-VP16 UAS-luciferase, luminescence, 20 h; Potency, µM (series often up to 53.6 µM), inactives show top-dose activity, negative = inhibition, usual class: inhibitors; hit rate 3.5% among 310,000; AID 2546;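 further: Gal4-VP16 expression switched on by copper sulfate through the metallothionein promoter; nearly all actives have a fitted effect of over 50% in size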
An asterisk follows results filed as active; ? = inconclusive; nt = not tested or not shown; [ ] = another dose, or the depositor's remark. Most compounds without a hit are left out; they make up all but 15% or so of the library. The call rests on the fitted dose curve; in most records, active means well fitted curve in the direction sought with a large enough effect; inconclusive means small, poorly fitted or top-dose-only effect, or another doubt; inactive means no such curve, though single readings can be large; an effect the other way counts as inactive or inconclusive. On the % scale 0 is the no-effect control and ±100 the full control effect; potency means the concentration at half of the fitted maximal effect.

SMILES | ALOX12 inh | TDP1 cell noCPT | ELG1 DNA repair | TDP1 cell CPT | RORg inh | VP16 counter
COc1cc(/C=C2\SC(N)=NC2=O)ccc1OCC(=O)Nc1ccc(C)cc1 | 10.2% | 1.46µM* | 25.5% | 1.46µM* | -9.4% | -0.9%
Cc1ccc(C(=O)N2CCC3(CC2)N(C)C(=O)CS3(=O)=O)s1 | 9.7% | nt | nt | nt | nt | nt
O=C(NCc1ccc2c(c1)CCN2C(=O)c1ccc(Cl)cc1)c1cccc(F)c1 | 3.2% | 2.0% | nt | 7.5% | nt | nt
COc1ccc(-c2oc3ccc(-c4ccc(OC)nc4)cc3c2-c2ccc(OC)cc2)cc1 | 16.7% | 14.6µM* | nt | ? | nt | nt
O=C1CSc2sc(=S)sc2SC1 | 5.01µM* | nt | nt | nt | nt | nt
COc1ccc(Cc2c(-c3ccco3)nc3ccc(Br)cn23)c(C)c1 | ? | ? | nt | 20.6µM* | nt | nt
O=C(NCc1ccc(OC(F)(F)F)cc1)c1cccc2c1C(=O)c1ccc(N3CCC(Cc4ccccc4)CC3)cc1S2(=O)=O | -9.1% | 5.17µM* | -5.9% | 8.2µM* | nt | nt
Cc1cc2nc(CSCC(=O)Nc3ccccc3)cc(=O)n2o1 | -21.1% | nt | nt | nt | nt | nt
CN(C)Cc1nc(SCC(=O)Nc2ccc(I)cc2)c2ccccc2n1 | -28.0% | nt | nt | nt | nt | nt
O=[N+]([O-])c1ccc(O)c(/C=N/n2c(-c3ccccc3)n[nH]c2=S)c1 | ? | -6.4% | -15.7% | 1.8% | ? | ?
COCCn1c(SCC(=O)c2cc(C)ccc2C)nnc1-c1ccc(Cl)cc1 | -25.9% | nt | nt | nt | nt | nt
COc1cc(NC(=O)c2[nH]c(C)c(C(C)=O)c2C)cc(OC)c1OC | ? | -28.0% | 2.7% | -23.6% | -21.5% | 7.5%
NNC(=O)C1COc2cc3ccccc3cc2O1 (configuration not stated) | -2.6% | -0.6% | 1.3% | -1.4% | -38.8% | -13.6%
CCCN(CC1CCOC1)S(=O)(=O)c1cccc(C(F)(F)F)c1 (configuration not stated) | 3.7% | nt | nt | nt | nt | nt
Cc1ccc(NC(=O)CCn2c(=O)c3cccn3c3ccccc32)cc1C | 0.8% | 18.4µM* | -0.2% | ? | ? | 3.4%
Clc1ccc(CN(Cc2ccc(Cl)cc2)c2nn[nH]n2)cc1 | -3.5% | -7.9% | ? | -24.0% | -24.3% | -3.0%
COc1cc(/C=C/C(=O)NC2CCCCC2)cc(OC)c1OC | -2.2% | -0.2% | 13.7% | -3.3% | ? | -6.1%
O=C(c1cn(CCOc2ccccc2Cl)c2ccccc12)C(F)(F)F | -2.2% | nt | nt | nt | nt | nt
COCCCn1c(C)cc(C(=O)CN2c3cccc4cccc(c34)S2(=O)=O)c1C | -20.9% | 16.4µM* | -18.8% | 29.1µM* | nt | nt
COc1cc(C2CC(=O)N3CN(c4ccc(C)c(Cl)c4)CSC3=C2C#N)ccc1O (configuration not stated) | 0.891µM* | nt | nt | nt | nt | nt
O=C(CN1CCN(c2ccc(O)cc2)CC1)NC(c1ccccc1)c1ccccc1 | 22.4µM* | ? | 3.1% | -24.7% | -14.0% | 10.7%
CSc1ccccc1OCc1cc(C(=O)N(C)Cc2ccc(C)o2)no1 | ? | ? | ? | 16.4µM* | 43.0% | 14.2%
CCCCN1C(=O)C(O)(c2ccccc2)c2cc(Br)ccc21 (configuration not stated) | ? | 4.3% | -11.2% | ? | -32.4% | -18.5%
CCOc1ccc(C(=O)NCc2ccc3c(c2)CCN3C(=O)c2ccc(Cl)cc2)cc1 | -27.2% | 2.1% | nt | -7.5% | nt | nt
CCN(C(=O)C1CCCN(c2nc(-c3ccc(OC)cc3)no2)C1)c1ccccc1F (configuration not stated) | 19.9% | ? | ? | ? | ? | -9.7%
SMILES | ALOX12 inh | TDP1 cell noCPT | ELG1 DNA repair | TDP1 cell CPT | RORg inh | VP16 counter
COc1ccc(OC)c(-c2cc(C(=O)NC(C)c3ccccc3)no2)c1 (configuration not stated) | ? | 4.11µM* | nt | 4.11µM* | nt | nt
Clc1ccc(CN2CCCCCCC2)cc1 | ? | -25.5% | -5.0% | -17.6% | 1.6% | -1.8%
CC(=O)Nc1ccc(NC(=O)COc2ccc3c(C)cc(=O)oc3c2)cc1 | -0.4% | nt | nt | nt | nt | nt
O=C(COc1ccc(Cl)cc1Cl)OCC(=O)c1ccc(-c2ccccc2)cc1 | 45.1% | nt | nt | nt | nt | nt
O=c1c2c3c(sc2nc2c4ccccc4c(N4CCCCC4)nn12)CCC3 | -1.0% | nt | nt | nt | nt | nt
CCOC(=O)N1CCN(Cc2ccccc2Cl)CC1 | ? | -11.1% | nt | 0.4% | -3.6% | 3.9%
O=C([C@@H]1C[C@H](F)CN1S(=O)(=O)c1ccccc1F)N1CCc2ccccc2C1 | 20.2% | nt | nt | nt | nt | nt
C=CC(=O)Nc1cccc(Oc2ncnc3[nH]cc(-c4cnc5ccccc5c4)c23)c1 | 1.4% | ? | 7.3µM* | ? | nt | nt
O=C(c1ccc2c(c1)N(Cc1ccccc1F)C(=O)c1ccccc1S2=O)N1CCCCC1 (configuration not stated) | -23.0% | -10.6% | nt | -22.0% | nt | nt
CC(Oc1cccc(Cl)c1)C(=O)Nc1ccc(N2CCOCC2)cc1N1CCOCC1 (configuration not stated) | 2.8% | 13µM* | ? | ? | nt | nt
Cc1ccc(C(=O)C(C)OC(=O)c2c(C)noc2C)cc1 (configuration not stated) | -5.6% | nt | nt | nt | nt | nt
CCOC(=O)c1nc(NCc2ccccc2OCC)c2ccccc2n1 | -2.5% | nt | nt | nt | nt | nt
OC1CC(c2cc(N3CCc4c(Cl)cccc4C3)ncn2)C1 (configuration not stated) | 38.1% | nt | nt | nt | nt | nt
Cc1noc2ncnc(N3CCN(c4ccc(F)cc4)CC3)c12 | 4.0% | 18.4µM* | ? | ? | -20.2% | 4.3%
O=C(CCCN1C(=O)/C(=C/c2cccc(Br)c2)SC1=S)Nc1ccccn1 | 0.0% | ? | ? | ? | ? | -2.2%[0.365 µM]
CC(C)(C)c1cc(NC(=O)CS(=O)(=O)c2ccccc2)on1 | -11.6% | nt | nt | nt | nt | nt
S=C(NCCc1ccc(Cl)cc1)NC1CCCC1 | ? | ? | -16.0% | ? | 2µM* | 6.31µM*
COc1cccc(OC)c1/C(O)=C(\C#N)c1nc2ccccc2[nH]1 | -23.5% | 13µM* | -16.5% | ? | 3.4% | -8.0%
Cc1ccc(/C=N/NC(=S)N2CCOCC2)cc1 | ? | -22.7% | ? | -12.4% | 0.562µM* | 0.891µM*
COc1cc(C)c(NC(=O)C(C)Oc2ccc(F)cc2)cc1OC (configuration not stated) | -16.6% | nt | nt | nt | nt | nt
Cc1nn(-c2ccc(C(C)(C)C)cc2)c(C)c1[C@@H]1C=C[C@@H](NC(=O)NCc2ccccc2)C1 | -30.8%[176 µM] | nt | nt | nt | nt | nt

Source: PubChem BioAssay
